Experimental data from PubChem BioAssay (NCI).
About 83,000 compounds went through this panel and 20% of them were active in at least one assay; those are over-represented in the sample as a whole.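 Results are percent growth after 48 hours of single-concentration exposure. 100 means growth as in untreated cells, lower positive values show inhibition; negative values down to -100 show cell death.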 A number with no mark means an inactive call. Activity calls are given as the source filed them. The calls were made as follows: active = growth percent below 10; inactive = the rest.

What was measured:
Experiment in all cases: NCI-60 one-dose screen, 48 h (100 = growth as untreated, 0 = no growth, -100 = all killed)
Conditions in all cases: 10 µM unless noted
[1] = system: SR leukemia
[2] = system: OVCAR-8 ovarian
[3] = system: OVCAR-5 ovarian
[4] = system: OVCAR-4 ovarian
[5] = system: SK-OV-3 ovarian
[6] = system: IGROV1 ovarian
[7] = system: OVCAR-3 ovarian
[8] = system: HS 578T breast
[9] = system: NCI/ADR-RES ovarian

Row | Compound | growth [1] | growth [2] | growth [3] | growth [4] | growth [5] | growth [6] | growth [7] | growth [8] | growth [9]
1 | CCCCCCCN(CCCCCCC)C(=N)c1ccnc2ccccc12 | -44.5% (active) | -40.8% (active) | 34.7% | 5.2% (active) | 36.8% | 4.57% (active) | -41.8% (active) | -43.6% (active) | -52.5% (active)
2 | COc1ccc(CCN2C(=O)C(C)(C)SC2=S)cc1OC | 103% | 102% | 104% | 96.6% | 108% | 94.4% | 107% | 107% | 100%
3 | O=C1/C(=C\c2ccc(Br)o2)SC(=S)N1CCc1ccc(O)cc1 | 66.9% | 97.2% | 80% | 65.3% | 86.5% | 62.6% | 62.9% | 93.2% | 98.7%
4 | N#CC1=C(N)Oc2c(c(N)nn2-c2ccccc2)C1c1ccc(Cl)cc1 (stereo unspecified) | 95.8% | 95.4% | 102% | 105% | 81.7% | 84.5% | 109% | 97% | 101%
5 | C=C1C(=O)O[C@H]2[C@H]1CC/C(Cn1cc(-c3ccc(F)cc3)nn1)=C\CC[C@@]1(C)O[C@@H]21 | -15.1% (active) | -16% (active) | -1.87% (active) | 13.7% | 102% | -40.3% (active) | -91.3% (active) | 58.1% | 35.6%
6 | Nc1c2c(nc3ccc(Cl)cc13)CC(c1ccc(O)cc1)CC2=O (stereo unspecified) | 31.8% | 75.5% | 91.9% | 81.3% | 68.7% | 49.3% | 25.3% | 46.1% | 25.1%
7 | COC(=O)C(N)CSC(c1ccccc1)(c1ccccc1)c1ccccc1 (stereo unspecified) | 7.6% (active) | 36.8% | 33.3% | 79.8% | 19.4% | 28.6% | 20.7% | 21.5% | 
8 | COc1ccc(C2(Cl)c3ccccc3N(c3ccccc3)c3ccccc32)cc1 | 3.25% (active) | 6.73% (active) | 17% | 3.18% (active) | -11.1% (active) | 17.5% | -43.9% (active) | -12.9% (active) | 21.4%
9 | Cc1oc(-c2ccccc2Cl)cc1C(=O)Nc1ccc(S(N)(=O)=O)cc1 | 101% | 98.1% | 102% | 96.8% | 98.5% | 113% | 117% | 101% | 102%
10 | COC(=O)[C@]12CC[C@@H](C)[C@H](C)[C@@H]1C1=CC[C@@H]3[C@@]4(C)C(c5ncon5)=C[C@@](C)(CO)C4=CC[C@@]3(C)[C@]1(C)CC2 | -15.5% (active) | -6.22% (active) | -56.2% (active) | 5.83% (active) | 68.9% | -10.8% (active) | -86.8% (active) | 12.5% | 6.21% (active)
11 | N#C/C(=C\c1ccc(-c2ccc(F)cc2)o1)c1nc(-c2ccco2)cs1 | 86.3% | 102% | 65.1% | 19.2% | 103% | 60% | 105% | 109% | 107%
12 | C=C(C)[C@@H]1CC[C@]2(C=NCCCNCCCCNCCCN)CC[C@]3(C)[C@H](CC[C@@H]4[C@@]5(C)CCCNC(C)(C)[C@@H]5CC[C@]43C)[C@@H]12 | 21.7% | 83.8% | 112% | 102% | 95.8% | 112% | 106% | 104% | 91.8%
13 | NC(Cc1ccc(O)cc1)C(=O)N/N=C/c1ccccc1O (stereo unspecified) | 82.5% | 96.2% | 110% | 90.1% | 113% | 92.8% | 103% | 107% | 102%
14 | COc1cccc(-c2nn(-c3ccccc3)cc2-c2ccnc(NCCNS(=O)(=O)c3ccccc3)c2)c1 | 12.7% | 27.7% | 72.3% | 39.3% | 43.3% | 33.6% | 42.6% | 46.7% | 23.3%
15 | Cc1ccc(NC2CC(=O)N(c3c(C)cc(C)cc3C)C2=O)c(C)c1 (stereo unspecified) | 95.3% | 107% | 104% | 98.6% | 121% | 93.9% | 115% | 104% | 106%
16 | CCN(CC)CCCCCNc1cc(OC(=O)c2ccccc2)cc2cccnc12 | -38.1% (active) | 121% | 121% | 80.9% | 108% | 105% | 51.6% | 103% | 99.3%
17 | C#CCC(C)(O)/C=C/C1=C(C)CCCC1(C)C (stereo unspecified) | 107% | 101% | 88.7% | 107% | 92.3% | 102% | 106% | 108% | 99.8%
18 | O=C(/C=C/c1ccc2ccccc2c1)Nc1ncc(Cc2ccccc2)s1 | 16.9% | 59.8% | 49.5% | -37.5% (active) | 87.8% | 55.6% | 10% | 29.2% | 32.3%
19 | C/C(=N\Nc1ccc2ccccc2n1)c1ccccn1 | 6.18% (active) | 6.43% (active) | 24% | 21.2% | 24.7% | -2.71% (active) | 8.54% (active) | 49% | 1.66% (active)
20 | Nc1ncnc2nc(Br)[nH]c12 | 91.8% | 92.8% | 99.8% | 102% | 95.2% | 106% | 106% | 103% | 97.1%
21 | CC(C)/C=C/CC[C@](C)(O)[C@H]1CC[C@]2(C)[C@@H]1CC[C@@H]1[C@@]3(C)C/C(=C/c4cccc(C(F)(F)F)c4)C(=O)C(C)(C)[C@@H]3CC[C@]12C | 82.6% | 87.6% | 107% | 87.2% | 103% | 104% | 93.8% | 99.7% | 97.8%
22 | O=P(O)(c1ccccc1)c1ccccc1I | 88.8% | 98.2% | 103% | 102% | 86.8% | 96.2% | 108% | 97% | 98.8%
23 | C=C(C)[C@@H]1CC[C@]2(C)[C@H](CC=C3[C@@H]4CC(C)(C)CC[C@]4(C(=O)OC)CC[C@]32C)[C@@]1(C)CC/C(N)=N/O | 0.151% (active) | 38.4% | 90.4% | 36.4% | 68% | 80.2% | 67.2% | 72.4% | -24.5% (active)
24 | CCc1nnc(NC(=O)c2ccoc2COc2ccccc2)s1 | 26.4% | 63.8% | 84.7% | 92.2% | 75.9% | 53.4% | 33.8% | 62% | 12%
25 | O=S(=O)(NCCNc1cc(-c2cn(-c3ccccc3)nc2-c2cccc(O)c2)ccn1)c1ccc(C(F)(F)F)cc1 | -23.1% (active) | 48.3% | 62.7% | 39% | 54% | 43.3% | 49.2% | 48.6% | 43.4%
26 | C=C(C)[C@@H]1CC[C@]2(CN)CC[C@]3(C)[C@H](CC[C@@H]4[C@@](C)(CCCN)[C@H](C(=C)C)CC[C@]43C)[C@@H]12 | -3.93% (active) | 94.1% | 103% | 102% | 107% | 86.9% | 89.4% | 89.4% | 94.5%
27 | CCCCC/C(=C\c1ccccc1)C1OC(C)C(C)O1 (stereo unspecified) | 99.4% | 96.3% | 93.7% | 108% | 96.7% | 112% | 101% | 110% | 100%
28 | Cc1ccc(-c2ccc(/C=C(\C#N)c3nc(-c4ccco4)cs3)o2)cc1 | 89.8% | 99.8% | 77.5% | 28.1% | 101% | 63.5% | 112% | 107% | 103%
